Screens (PubChem)
AMA1 RON2 block – disrupts binding of P. falciparum AMA1 to RON2; Potency, µM (titrated, usually from 58.2 µM), hits mostly inhibitors; 0.2% of 360,000 active; AlphaScreen AMA1-biotinylated RON2 peptide binding; AID 720542; further: nearly all actives have a fitted effect of over 45% in size
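AMA1 (3D7) with his tag at 25 nM final met compounds first, then biotinylated RON2 peptide at 25 nM; detection used donor plus acceptor beads, 10 µg/mL apiece, read by AlphaScreen after 30 min at room temperature.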
FMDV inh – blocks foot and mouth disease virus; FMDV antiviral cell-based qHTS; Potency, µM (doses to about 57.9 µM), hits mostly inhibitors; 1.2% of 410,000 active; AID 1159524; calls by dose curve; tested in HEK293T cells; further: read-out not given here; nearly all actives have a fitted effect of over 45% in size
AmpC detergent – blocks E. coli AmpC beta-lactamase in detergent assay; P00811; AmpC hydrolysis of nitrocefin, absorbance 480 nm, 0.01% Triton; Potency, µM (highest dose often 114 µM), usual class: inhibitors; 0.041% of 370,000 active; further: nearly all actives have a fitted effect of over 25% in size
Target sequence (P00811 whole entry, looked up): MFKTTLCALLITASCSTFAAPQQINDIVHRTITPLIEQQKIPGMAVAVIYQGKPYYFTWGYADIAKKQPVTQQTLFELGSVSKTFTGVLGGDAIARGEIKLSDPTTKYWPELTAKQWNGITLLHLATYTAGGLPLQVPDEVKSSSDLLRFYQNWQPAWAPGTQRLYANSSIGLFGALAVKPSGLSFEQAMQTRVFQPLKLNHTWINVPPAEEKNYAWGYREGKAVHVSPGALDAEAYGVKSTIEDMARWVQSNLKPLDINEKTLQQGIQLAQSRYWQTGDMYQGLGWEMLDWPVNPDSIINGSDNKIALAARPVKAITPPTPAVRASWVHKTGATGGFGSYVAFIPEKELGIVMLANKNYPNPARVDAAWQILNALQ
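AmpC (5.3 nM in the dispensed reagent) in 20 mM phosphate pH 7.0 with 0.01% (detergent screen) or 0.0001% Triton X-100 was preincubated with compounds for 15 min at room temperature. Nitrocefin was then added from an 800 uM solution, and hydrolysis was followed at 480 nm.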
Sm TGR inh – blocks Schistosoma mansoni thioredoxin glutathione reductase. 3% of 360,000 active. AID 485364. Potency, µM (titrated, usually from 114 µM), usual class: inhibitors. purified TGR, DTNB reduction, TNB absorbance 405 nm; further: nearly all actives have a fitted effect of over 60% in size
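TGR 20 nM + NADPH 100 uM (dispensed conc.), cpd preinc 15 min RT; start with NADPH (500 uM addition) then DTNB (15 mM addition). Kinetic TNB absorbance, 405 nm filter. Four-parameter Hill fit across titration.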
AmpC no deterg – blocks E. coli AmpC beta-lactamase in detergent-free assay | AID 485341 | AmpC nitrocefin hydrolysis, absorbance 480 nm, 0.0001% Triton | 0.52% of 330,000 active | Potency, µM (series often up to 57.1 µM), usual class: inhibitors | P00811; further: nearly all actives have a fitted effect of over 20% in size
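20 mM phosphate pH 7.0 + 0.01% (detergent screen) or 0.0001% Triton X-100; 5.3 nM AmpC reagent; cpd preinc 15 min RT; nitrocefin (800 uM stock) to start; A480 q20 s × 4 min; Activity was normalised to no-enzyme and no-compound control wells.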
Large screens that a line does not name were inactive. Most compounds without a hit are left out; they make up all but 4.1% or so of the library. Unless noted, the call rests on the fitted dose curve; in most records, active means well fitted curve in the direction sought with a large enough effect; inconclusive means small, poorly fitted or top-dose-only effect, or another doubt; inactive means no such curve, though single readings can be large; an effect the other way counts as inactive or inconclusive.

Oc1ccc(N=Nc2c(O)ccc3ccccc23)cc1	AMA1 RON2 block 16.8µM, AmpC detergent inconclusive (no result: FMDV inh)
COC(=O)Cn1c(C2CC(=O)N(c3c(C)cccc3C)C2)nc2ccccc21 (stereo not drawn)	none (no result: AMA1 RON2 block, AmpC no deterg)
COC(=O)c1cc(NC(=O)C2COc3ccccc3O2)cc(C(=O)OC)c1 (stereo not drawn)	AmpC no deterg 0.224µM
Cc1cccc2sc(NC(=O)c3ccc(OCC4CCCO4)cc3)nc12 (stereo not drawn)	FMDV inh inconclusive (no result: Sm TGR inh)
CCC(=O)c1cn(CC(=O)Nc2ccc(C)cc2)c2ccccc12	AmpC detergent inconclusive, Sm TGR inh 100µM
Cc1ncc2c(c1CNC(=O)c1ccccc1F)CCN(C(=O)c1csc(-c3cccs3)n1)C2	none (no result: AMA1 RON2 block, AmpC detergent, Sm TGR inh, AmpC no deterg)
COc1ccc(C2=NOC3(CC(=O)N(c4ccc(F)cc4)C3=O)C2)c(OC)c1 (stereo not drawn)	AmpC detergent inconclusive
O=C(NC(=S)Nc1ccccc1Cl)c1ccco1	Sm TGR inh 12.6µM
COc1ccc(Nc2nc(-c3c(C)nc4ncccn34)cs2)cc1	FMDV inh inconclusive
N#CC1=C(N)N(c2ccccc2)C(c2cccc([N+](=O)[O-])c2)C1(C#N)C#N (stereo not drawn)	FMDV inh inconclusive
COC(=O)c1cscc1S(=O)(=O)Cc1ccccc1	Sm TGR inh 10µM
CCOC(=O)c1cnc2ccc(C(=O)OC)cc2c1NCCN1CCOCC1	Sm TGR inh 32µM (no result: FMDV inh)
O=C(NC(=S)Nc1ccc(N2CCCCC2)cc1)c1ccco1	AmpC detergent inconclusive, Sm TGR inh 15.8µM
CC(/C=C1\SC(=O)N(CCCC(=O)O)C1=O)=C\c1ccccc1	FMDV inh 0.891µM
COc1ccc(/C(C)=N/Nc2ccc(F)cc2F)c(O)c1	none
CCN(CC)CCCNC(=O)c1oc2c(c1C)-c1nn(Cc3ccc(Cl)cc3)cc1CC2	none (no result: AMA1 RON2 block, AmpC no deterg)
CCC(C)NC(=O)C(Cc1ccccc1)n1cccc1 (stereo not drawn)	AmpC detergent inconclusive, AmpC no deterg 0.5µM
CCn1c(SCC(=O)N/N=C/C=C/c2ccco2)nnc1-c1ccccc1	Sm TGR inh 35µM
COC(=O)c1ccc(CN(Cc2ccc(OC)c(OC)c2)S(=O)(=O)c2cc(C(=O)Nc3cccc(C)c3)ccc2F)cc1	none (no result: AMA1 RON2 block, AmpC no deterg)
C#CCSc1nsc(SCC#C)c1C#N	Sm TGR inh 35µM (no result: FMDV inh)
CN(C)c1ccc(CNc2nc(-c3ccco3)nn2S(=O)(=O)c2ccc3ccccc3c2)cc1	none (no result: AMA1 RON2 block, AmpC no deterg)
Cc1ccccc1OCc1nnc(SCC(=O)NCc2ccco2)n1C	none
CC(C)C(NS(=O)(=O)c1cccs1)C(=O)NCc1ccc2c(c1)OCO2 (stereo not drawn)	AmpC no deterg 40µM
Cc1cc(Cl)ccc1NC(=O)c1cccc(NC(=O)N2CCSc3ncccc32)c1	FMDV inh inconclusive (no result: AMA1 RON2 block, AmpC no deterg)
N#Cc1nc(COc2ccc(Cl)cc2Cl)oc1N1CCN(c2ccccc2)CC1	AMA1 RON2 block inconclusive, Sm TGR inh inconclusive
CCc1nnc(NC(=O)c2nc(S(=O)(=O)Cc3ccc(C)cc3)ncc2Cl)s1	FMDV inh 28µM, Sm TGR inh 32µM
CCCCN1C(C(=O)c2ccccc2)=C(OC(C)=O)c2ccccc2S1(=O)=O	FMDV inh inconclusive (no result: AMA1 RON2 block, AmpC no deterg)
COc1ccc(OC)c(CCNC(=O)C(C)n2nc(C)c3c(C)n(-c4ccccc4)nc3c2=O)c1 (stereo not drawn)	none
COc1ccccc1CNC(=O)CCc1c(C)c2ccc(OC)c(C)c2oc1=O	none (no result: AMA1 RON2 block, AmpC no deterg)
Cc1[nH]c2ccccc2c1C(c1ccccn1)N1CCC(C(N)=O)CC1 (stereo not drawn)	FMDV inh inconclusive, Sm TGR inh 0.355µM
COc1ccccc1N(C)S(=O)(=O)c1ccc(C)c(C(=O)NC(C)c2ccccn2)c1 (stereo not drawn)	none
COc1ccccc1N(C)S(=O)(=O)c1ccc(C(=O)Nc2nc(C)cs2)cc1	FMDV inh 28µM
COc1ccc(N=Cc2c(O)c3ccccc3n2C(C)=O)cc1	Sm TGR inh 28.2µM
O=C(Nc1ccccc1F)c1nc(SCc2ccc(F)cc2)ncc1Cl	none (no result: AMA1 RON2 block, AmpC no deterg)
CCCCn1c(SCc2ccc(Cl)cc2)nc2c1c(=O)[nH]c(=O)n2C	FMDV inh 35µM
CCC(C)S(=O)(=O)c1oc(-c2ccc(F)cc2)nc1S(=O)(=O)c1ccc(F)cc1 (stereo not drawn)	FMDV inh inconclusive, Sm TGR inh 5.62µM (no result: AMA1 RON2 block, AmpC no deterg)
COc1ccc(CNC(=O)C(=O)NCC(c2ccco2)S(=O)(=O)c2ccc(Cl)cc2)cc1 (stereo not drawn)	FMDV inh inconclusive, Sm TGR inh 11µM (no result: AMA1 RON2 block, AmpC no deterg)
CC(=O)N1/C(=C/c2ccc(N(C)C)cc2)C(=O)c2ccccc21	AMA1 RON2 block 28µM, FMDV inh 20µM, Sm TGR inh 28µM
Cc1nc2ccc(NC(=S)NCc3ccccc3)cc2nc1C	Sm TGR inh 40µM
Cc1ccc(C(=O)c2oc3ccccc3c2NC(=O)C(C)Oc2ccccc2Cl)cc1 (stereo not drawn)	none (no result: AMA1 RON2 block, AmpC no deterg)
COc1cc(O)c(C(CCN2CCCC2)c2ccc3c(c2)OCO3)c(OC)c1 (stereo not drawn)	none
O=C(c1cccnc1)C1CCCN(Cc2ccc3c(c2)CN(C(=O)c2cnccn2)CCO3)C1 (stereo not drawn)	none (no result: AMA1 RON2 block, AmpC detergent, Sm TGR inh, AmpC no deterg)
Cc1c(C(=O)NC2CCCCCC2)sc2ncnc(NCC3CCCO3)c12 (stereo not drawn)	none (no result: AMA1 RON2 block, AmpC detergent, Sm TGR inh, AmpC no deterg)
CCOc1ccccc1NC(=O)c1nc(S(=O)(=O)Cc2cccc(C)c2)ncc1Cl	FMDV inh 14µM, Sm TGR inh 7.1µM
COc1ccc(NC(=O)CN2CCN(CC(=O)Nc3ccccc3Cl)CC2)cc1Cl	FMDV inh 40µM
Cc1cc(C)c(NC(=O)CSc2nccn2-c2cccc(Cl)c2)c(C)c1	none (no result: AMA1 RON2 block, AmpC no deterg)
CCCCN(CC)C(=O)Cn1cc2c(n1)-c1c(oc(C(=O)N3CCCC3)c1C)CC2	none (no result: AMA1 RON2 block, AmpC no deterg)
